Measurements taken from the supplement of paper PMC13380429.

Tested on: Vero E6 infected with SARS-CoV-2
Assay: inhibition of SARS-CoV-2 cytopathic effect; higher = more antiviral protection, active = above 15
Settings: 48 h

Measured: inhibition of SARS-CoV-2 cytopathic effect

Cc1[nH]c2ccccc2c1CCNCc1ccc(/C=C/C(=O)NO)cc1 [panobinostat]
inactive: 1 nM -1% | 8.33 nM -0.99% | 100 nM -7.01% | 833.33 nM -13.3% | 10000 nM -14.4%

Nc1nc(CC(=O)Nc2ccc(CCNC[C@H](O)c3ccccc3)cc2)cs1 [mirabegron]
inactive: 1 nM -0.75% | 8.33 nM -0.61% | 100 nM 1.85% | 833.33 nM -1.35% | 10000 nM -3.3%

Nc1nccc(-c2c(-c3ccc(F)cc3)ncn2C2CCCCC2)n1
inactive: 1 nM 3.7% | 8.33 nM 3.92% | 100 nM -2.24% | 833.33 nM -0.2% | 10000 nM 1.35%

CC(=O)N[C@@H](Cc1ccc(O)cc1)C(=O)O [N-acetyl-tyrosine]
inactive: 1 nM -0.05% | 8.33 nM 1.2% | 100 nM 0.23% | 833.33 nM 2.56% | 10000 nM 4.82%

CC1(C)CCC(C)(C)c2c1cc(C(=O)Nc1cc(F)c(C(=O)O)c(F)c1)c(O)c2Cl
inactive: 1 nM -1.01% | 8.33 nM -0.71% | 100 nM 0.11% | 833.33 nM 2.72% | 10000 nM 3.26%

CCn1nc(C2CCN(C(=O)CCO)CC2)nc1-c1cnc(N)c(-c2nnc(C(C)(C)C)o2)n1
inactive: 1 nM -2.84% | 8.33 nM 1.6% | 100 nM 1.87% | 833.33 nM -2.41% | 10000 nM -1.94%

CC(C(=O)O)c1ccc2c(c1)Cc1cccnc1O2 (stereo not given) [pranoprofen]
inactive: 1 nM -0.06% | 8.33 nM 4.49% | 100 nM 2.65% | 833.33 nM 1.95% | 10000 nM -1.17%

CC(C)/N=c1\cc2n(-c3ccc(Cl)cc3)c3ccccc3nc-2cc1Nc1ccc(Cl)cc1 [clofazimine]
inactive: 1 nM -2.49% | 8.33 nM 0.21% | 100 nM -2.66% | 833.33 nM 6.27% | 10000 nM -0.63%

COc1cc2c(cc1OC)CN(CCc1ccc(NC(=O)c3cc(OC)c(OC)cc3NC(=O)c3cnc4ccccc4c3)cc1)CC2 [tariquidar]
inactive: 1 nM 1.54% | 8.33 nM -1.28% | 100 nM 2.75% | 833.33 nM 1.99% | 10000 nM -0.52%

Cc1c(F)cc(C(=O)NC2CC2)cc1-c1c(F)cn2c(C(C)(C)C)nnc2c1F
inactive: 1 nM -1.55% | 8.33 nM -0.6% | 100 nM -3.43% | 833.33 nM 0.89% | 10000 nM -0.19%

N#Cc1cnc2c(Cl)cc(NCc3cn(CCN4CCCCCC4)nn3)cc2c1Nc1ccc(F)c(Cl)c1 [cot-inhibitor-1]
inactive: 1 nM -0.74% | 8.33 nM 2.31% | 100 nM -0.11% | 833.33 nM -2.18% | 10000 nM -14%

O=C1CC[C@@H](C(=O)N2CSC[C@H]2C(=O)O)N1 [pidotimod]
inactive: 1 nM -1.03% | 8.33 nM 0.49% | 100 nM -1.22% | 833.33 nM 2.73% | 10000 nM -0.3%

CCCCC/N=c1\ccn(Cc2ccccc2)c2ccccc12
inactive: 1 nM -2.64% | 8.33 nM -0.49% | 100 nM -2.77% | 833.33 nM -0.71% | 10000 nM -9.28%

Cn1c(N2CCCCS2(=O)=O)nc(C(=O)NCc2ccc(F)cc2)c(O)c1=O
inactive: 1 nM -0.4% | 8.33 nM -1.76% | 100 nM -4.2% | 833.33 nM -0.06% | 10000 nM -1.72%

CC1=C(C)C(=O)C(C(CCCCCC(=O)O)c2ccccc2)=C(C)C1=O (stereo not given) [seratrodast]
inactive: 1 nM -0.6% | 8.33 nM -1.68% | 100 nM 1.92% | 833.33 nM 2.24% | 10000 nM 1.24%

O=C(Nc1ccccc1C(=O)Nc1ccc(CCO)cc1)c1ccc([N+](=O)[O-])cc1
inactive: 1 nM -0.75% | 8.33 nM 0.23% | 100 nM -1.82% | 833.33 nM -1.34% | 10000 nM -1.2%

Nc1ncnc2c1nc(Br)n2[C@@H]1O[C@@H]2COP(=O)(O)O[C@H]2[C@H]1O [8-bromo-cAMP]
inactive: 1 nM 2.13% | 8.33 nM 0.61% | 100 nM 1.53% | 833.33 nM -1.33% | 10000 nM -0.37%

c1ccc(Cn2c(-c3ccc(OC[C@H](C4CCNCC4)n4c(-c5ccccc5)nc5ccccc54)cc3)nc3ccccc32)cc1 [deltarasin]
inactive: 1 nM -4.79% | 8.33 nM -0.65% | 100 nM -1.55% | 833.33 nM -1.93% | 10000 nM -33.6%

O=C(O[C@@H]1Cc2c(O)cc(O)cc2O[C@@H]1c1ccc(O)c(O)c1)c1cc(O)c(O)c(O)c1 [epicatechin-gallate-(-)]
inactive: 1 nM -1.08% | 8.33 nM 3.11% | 100 nM 5.77% | 833.33 nM 3.37% | 10000 nM -0.51%

Cn1ccnc1S [methimazole]
inactive: 1 nM 0.07% | 8.33 nM 2.09% | 100 nM 0.26% | 833.33 nM 0.56% | 10000 nM 0.22%
